# Measurements published in PubChem BioAssay (NCI).
# “And” between values parts separate entries of the source, which are not always exact repeats. Equal values may be shown once. Compounds without any hit were thinned out: in the full panel of roughly 83,000, 20% have a hit.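 Cell lines were cultured in 96-well plates, exposed to a single compound concentration, and assessed for percent growth 48 hours later.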 The source made the active and inactive calls. Rule for the calls: active = growth percent below 10; inactive = the rest.
# Tested on: RPMI-8226 leukemia
# Experiment: NCI-60 one-dose screen, 48 h (100 = growth as untreated, 0 = no growth, -100 = all killed)
# Details: 10 µM
row,SMILES,growth
1,O=C(Nc1cccc(Br)c1)Oc1cccc2cccnc12,99.2% (inactive)
2,O=C(O)c1c(Cl)c(Cl)c(Cl)c(Cl)c1-c1c2cc(I)c(=O)c(I)c-2oc2c(I)c(O)c(I)cc12,114% (inactive) and 90.6% (inactive) and 31.5% (inactive)
3,CN(C)C(=O)c1ccc(SC(=S)NCc2ccccc2)cc1,107% (inactive)
4,COc1ccc(-c2cscc2N)cc1,88.7% (inactive)
5,O=C(Nc1c(Cl)cccc1Cl)Oc1cccc2cccnc12,45.7% (inactive)

# Same assay, conditions: 10 µM unless noted
row,SMILES,growth
1,CC(=O)ON=C1C=CC(=C(C#N)c2ccccc2)C=C1,18.7% (inactive)
2,O=C1C=CC(=O)N1C1c2ccccc2-c2ccccc21,90.7% (inactive)
3,COC(=O)c1nc(=S)[nH]c(C(=O)OC)c1C(=O)c1ccc2ccccc2c1,103% (inactive)
4,O=C(Nc1ccccc1)Oc1c(Cl)c(Cl)c(Cl)c(Cl)c1Cl,95.2% (inactive)
5,O=C1N[C@H]2[C@H](CS[C@H]2CCCCC(=O)N(CCP(c2ccccc2)c2ccccc2)CCP(c2ccccc2)c2ccccc2)N1,57% (inactive)
6,CCCCCCCCCCCCCCNCc1ccccc1,34.5% (inactive)
7,CC(C)(C)CC(C)(C)c1ccc(OCCSC(=N)N)cc1,2.8% (active)
8,Cc1ccnc(NC(c2ccccc2)c2ccc3cccnc3c2O)c1 (centres undefined),51.5% (inactive)
9,CNC(=O)N/N=C/c1ccc([N+](=O)[O-])o1,83.6% (inactive)
10,O=Nc1ccccc1N=O,86.7% (inactive)
11,O=C(/C=C\c1ccccc1)N1c2ccccc2CC1c1c[nH]c2ccccc12 (centres undefined),55.9% (inactive)
12,CN=C(N)N/N=C(\C)c1ccc2c(c1)Cc1cc(/C(C)=N/NC(N)=NC)ccc1-2,-1.58% (active)
13,COC(=O)Nc1nc2ccc(C(=O)c3ccccc3)cc2[nH]1,45.5% (inactive) and -31.7% (active)
14,O=C(Nc1cccc(Br)c1)Oc1ccc(Cl)c2cccnc12,3.35% [100 µM] (active)
15,O=C(CC1(O)C(=O)Nc2c(Cl)ccc(Cl)c21)c1ccc(Cl)cc1Cl (centres undefined),99.9% (inactive)
16,C[N+](C)=c1ccc2nc3c(cc(NCCCNc4cc5oc6cc(=[N+](C)C)ccc-6nc5c5ccccc45)c4ccccc43)oc-2c1,2.21% (active)
17,COc1cc(NS(C)(=O)=O)ccc1Nc1c2ccccc2nc2ccccc12,11.3% [2.5 µM] (inactive)
18,NC(=O)/C=C/C(=O)c1c(Cl)cccc1Cl,-34.7% (active)
19,C[n+]1c(/C=C/c2ccc([N+](=O)[O-])cc2)ccc2ccccc21,102% (inactive)
20,NC(N)=N/N=C/c1ccc([N+](=O)[O-])o1,78.7% (inactive)
21,S=C(NCCNC(=S)[S][Sn]([c]1ccccc1)([c]1ccccc1)[c]1ccccc1)[S][Sn]([c]1ccccc1)([c]1ccccc1)[c]1ccccc1,-24% (active)
22,CCC(CCCN(CC)CCc1ccccc1)OC(=O)c1cc(OC)c(OC)c(OC)c1 (centres undefined),85% (inactive)
23,COc1ccccc1OC(=O)Oc1ccccc1OC,105% (inactive) and 72.9% (inactive)
24,CCN(CC)CCOc1ccc(-c2nc3cc(Cl)ccc3s2)cc1,-12.2% (active)
25,O=[N+]([O-])c1ccc(N=Nc2ccc(O)cc2O)cc1,43% (inactive)
26,Cc1cc(N)c2ccccc2[n+]1CCCCCCCCCC[n+]1c(C)cc(N)c2ccccc21,9.49% (active) and -11.6% (active)
27,CN(C)C(=O)SC1=C(c2c(Cl)cccc2Cl)C(=O)c2ccccc21,-2.59% (active)

# Same assay, conditions: 100 µM
row,SMILES,growth
1,O=C(Nc1cccc(Br)c1)Oc1cccc2cccnc12,1.75% (active)
2,O=C(O)c1c(Cl)c(Cl)c(Cl)c(Cl)c1-c1c2cc(I)c(=O)c(I)c-2oc2c(I)c(O)c(I)cc12,24.3% (inactive)
3,CN(C)C(=O)c1ccc(SC(=S)NCc2ccccc2)cc1,-27.3% (active)
4,COc1ccc(-c2cscc2N)cc1,23.7% (inactive)
5,O=C(Nc1c(Cl)cccc1Cl)Oc1cccc2cccnc12,2.58% (active)

# Tested on: OVCAR-8 ovarian
# Experiment: as above
# Details: 10 µM unless noted
row,SMILES,growth
1,CC(=O)ON=C1C=CC(=C(C#N)c2ccccc2)C=C1,2.27% (active)
2,O=C1C=CC(=O)N1C1c2ccccc2-c2ccccc21,99.8% (inactive)
3,COC(=O)c1nc(=S)[nH]c(C(=O)OC)c1C(=O)c1ccc2ccccc2c1,107% (inactive)
4,O=C(Nc1ccccc1)Oc1c(Cl)c(Cl)c(Cl)c(Cl)c1Cl,105% (inactive) and 98% (inactive)
5,O=C1N[C@H]2[C@H](CS[C@H]2CCCCC(=O)N(CCP(c2ccccc2)c2ccccc2)CCP(c2ccccc2)c2ccccc2)N1,95.1% (inactive)
6,CCCCCCCCCCCCCCNCc1ccccc1,87% (inactive)
7,CC(C)(C)CC(C)(C)c1ccc(OCCSC(=N)N)cc1,56.2% (inactive)
8,Cc1ccnc(NC(c2ccccc2)c2ccc3cccnc3c2O)c1 (centres undefined),28.1% (inactive)
9,CNC(=O)N/N=C/c1ccc([N+](=O)[O-])o1,96.5% (inactive)
10,O=Nc1ccccc1N=O,89.4% (inactive)
11,O=C(/C=C\c1ccccc1)N1c2ccccc2CC1c1c[nH]c2ccccc12 (centres undefined),81% (inactive)
12,CN=C(N)N/N=C(\C)c1ccc2c(c1)Cc1cc(/C(C)=N/NC(N)=NC)ccc1-2,-53.5% (active)
13,COC(=O)Nc1nc2ccc(C(=O)c3ccccc3)cc2[nH]1,22% (inactive) and 20.6% (inactive) and 22.1% (inactive)
14,O=C(Nc1cccc(Br)c1)Oc1ccc(Cl)c2cccnc12,16% [100 µM] (inactive)
15,O=C(CC1(O)C(=O)Nc2c(Cl)ccc(Cl)c21)c1ccc(Cl)cc1Cl (centres undefined),107% (inactive)
16,C[N+](C)=c1ccc2nc3c(cc(NCCCNc4cc5oc6cc(=[N+](C)C)ccc-6nc5c5ccccc45)c4ccccc43)oc-2c1,-5.6% (active)
17,COc1cc(NS(C)(=O)=O)ccc1Nc1c2ccccc2nc2ccccc12,28.8% (inactive) and 23.2% (inactive) and 27.8% (inactive)
18,NC(=O)/C=C/C(=O)c1c(Cl)cccc1Cl,-67.4% (active)
19,C[n+]1c(/C=C/c2ccc([N+](=O)[O-])cc2)ccc2ccccc21,91.3% (inactive)
20,NC(N)=N/N=C/c1ccc([N+](=O)[O-])o1,79.7% (inactive)
21,S=C(NCCNC(=S)[S][Sn]([c]1ccccc1)([c]1ccccc1)[c]1ccccc1)[S][Sn]([c]1ccccc1)([c]1ccccc1)[c]1ccccc1,-99.2% (active)
22,CCC(CCCN(CC)CCc1ccccc1)OC(=O)c1cc(OC)c(OC)c(OC)c1 (centres undefined),92.2% (inactive)
23,COc1ccccc1OC(=O)Oc1ccccc1OC,103% (inactive) and 112% (inactive)
24,CCN(CC)CCOc1ccc(-c2nc3cc(Cl)ccc3s2)cc1,40.9% (inactive)
25,O=[N+]([O-])c1ccc(N=Nc2ccc(O)cc2O)cc1,61.9% (inactive)
26,Cc1cc(N)c2ccccc2[n+]1CCCCCCCCCC[n+]1c(C)cc(N)c2ccccc21,26.8% (inactive)
27,CN(C)C(=O)SC1=C(c2c(Cl)cccc2Cl)C(=O)c2ccccc21,51.7% (inactive)
